Assay [1] has as its system Human papillomavirus type 1a protein E7 (residues 44-93). As to the kind of experiment: HPV1a E7 fragment binders on microarrays, primary screen, biochemical, small-molecule microarray, residues 44-93, 635 nm fluorescence (AID 1108).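 Further: E7 fragment applied at 1 µg/mL in TBST for 1 h at 4 C; score combines spot fluorescence with its signal to noise ratio.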 Particulars: small-molecule microarray binding, fluorescence 635 nm; higher = more signal.
Assay [2] can be described thus: modulators of HCV replicon luciferase signal, primary screen, HCV replication inhibitor project, Huh7 cells, luciferase reporter (AID 1109).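 Further: huh7 hepatoma cells harbouring a luciferase neomycin HCV replicon reporter; luciferase luminescence as measure of HCV replicon replication; test concentration not given here.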 Particulars: 48 h, higher = more signal. On the technique in general: In antiviral work, replicon cells carry a viral genome segment that copies itself.
Assay [3] addresses Left-right determination factor 2 (Homo sapiens) (UniProt O00292). As to the kind of experiment: LEFTY2 binders on small-molecule microarrays, primary screen, biochemical, small-molecule microarray, 635 nm fluorescence scan (AID 1110). As to conditions: LEFTY2 binding, higher = more signal.
Assay [4] has as its target Calmodulin-1 (Homo sapiens) (UniProt P0DP23). The assay can be described thus: CALM1 binders on microarrays, EGTA buffer, profiling panel, biochemical, small-molecule microarray, Cy5-labelled CALM1 (AID 1111).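 Further: labelled calmodulin applied in Tris saline Tween buffer holding calcium plus EGTA and DTT.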 As to conditions: Cy5-CALM1 binding fluorescence, higher = more signal.
For assay [5] the target is unchanged. As to the kind of experiment: calcium-bound CALM1 binders on microarrays, profiling panel, artefact control for SMM control-protein annotation, biochemical, small-molecule microarray, Cy5-labelled CALM1, plus calcium (AID 1112).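 Further: score merges spot fluorescence with signal to noise from triplicate slides.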 Particulars: Cy5-CALM1 binding fluorescence, higher = more signal.
A short description of assay [6]: small-molecule microarray binders of probe aWnt5a, primary screen, biochemical, biotinylated probe, 635/667 nm fluorescence (AID 1113).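 Further: score merges 667 nm fluorescence intensity with signal-to-noise per printed feature.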 As to conditions: higher = more signal.
The nature of assay [7]: small-molecule microarray binders of probe aShh, primary screen, biochemical, biotinylated probe, 635/667 nm fluorescence (AID 1114).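 Further: probe is biotin-labelled aShh protein from a stem cell growth factor screen; measures binding of labelled protein to compounds printed on the slide; score merges feature fluorescence at 667 nm with signal-to-noise.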 Particulars: higher = more signal.
A short description of assay [8]: small-molecule microarray binders of probe aNog, primary screen, biochemical, biotinylated probe, 635/667 nm fluorescence (AID 1115).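 Further: probe is biotinylated aNog protein used at 0.15 µg/mL for 1 h at 4 C; z-score combines 667 nm fluorescence of each spot with its signal to noise.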 Particulars: higher = more signal.
Assay [9] has as its target Torsin-1A-interacting protein 1 (Homo sapiens) (UniProt Q5JTV8). The assay can be described thus: LAP1 binders from COS7 cell lysate, primary screen, small-molecule microarray, 635/667 nm fluorescence (AID 1116). Particulars: COS7-hLAP1 lysate binding, 635 nm fluorescence, higher = more signal.
Assay [10] concerns the target Alpha-bungarotoxin (Bungarus multicinctus) (UniProt P60615). As to the kind of experiment: alpha-bungarotoxin binders on microarray, profiling panel, artefact control for SMM control protein annotation, biochemical, small-molecule microarray, Alexa647 label, 635/667 nm fluorescence (AID 1117). Particulars: alpha-BTX-A647 binding fluorescence, higher = more signal.
A further assay has as its target Albumin (Bos taurus) (UniProt P02769). As to the kind of experiment: bovine serum albumin binders on microarray, profiling panel, artefact control for SMM control protein annotation, biochemical, small-molecule microarray, Alexa647 label, 635/667 nm fluorescence (AID 1118).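 Further: score merges 667 nm emission intensity and signal-to-noise per printed compound spot.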 As to conditions: BSA-A647 binding, fluorescence 635 nm, higher = more signal.
Assay [11] is described as follows: small-molecule microarray binders of probe aXIP, primary screen, biochemical, NeuroSMM set, 635/667 nm fluorescence (AID 1119).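 Further: probe is the protein aXip251-270 applied at 1 µg/mL to compound-printed slides; binding of probe to printed compounds measured as 667 nm fluorescence plus signal to noise.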 As to conditions: higher = more signal, called active from +8 up or from −8 down.
The nature of assay [12]: small-molecule binders of probe aNOTCH3, primary screen, biochemical, small-molecule microarray, 635/667 nm fluorescence (AID 1120).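 Further: probe is a biotin-tagged antibody raised against NOTCH3 rather than NOTCH3 protein; score merges spot fluorescence near 667 nm with spot signal to noise.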 Particulars: higher = more signal.
Assay [13] in a line: small-molecule binders of probe aNOTCH2, primary screen, biochemical, small-molecule microarray, 635/667 nm fluorescence (AID 1121).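 Further: score merges feature fluorescence read at 667 nm with its signal to noise.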 As to conditions: higher = more signal.
Assay [14] has as its target Carbonic anhydrase 2 (Homo sapiens) (UniProt P00918). The assay can be described thus: CAII small-molecule binders, profiling panel, biochemical, small-molecule microarray, Alexa647-labelled CAII (AID 1122). Particulars: CAII-A647 binding fluorescence, higher = more signal.
A short description of assay [15]: COS7 lysate on small-molecule microarray, probe aHis, 635 nm (AID 1123).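 Further: z-score combines 667nm fluorescence intensity with signal-to-noise per printed compound spot.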 As to conditions: COS7 cell lysate, fluorescence, higher = more signal.
The nature of assay [16]: compound binding in COS7 lysate, probe aLAP1, primary screen, cell lysate, small-molecule microarray (AID 1124).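 Further: lysate comes from COS7 cells expressing LAP1 and is applied at 0.3 µg/mL; score merges spot fluorescence near 667 nm with signal-to-noise over triplicate slides.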 As to conditions: probe aLAP1, fluorescence, higher = more signal.
Another assay deals with Sam68 (KHDRBS1). As to the kind of experiment: Sam68 small-molecule binders, primary screen, biochemical, small-molecule microarray, 635 nm fluorescence (AID 1125).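 Further: score merges 667 nm channel intensity with signal to noise over triplicate slides.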 As to conditions: small-molecule microarray binding, higher = more signal.
For assay [17], the system named is Chordin-like protein 2 (CHRDL2). The assay can be described thus: CHRDL2 small-molecule binders, primary screen, biochemical, small-molecule microarray, 635 nm fluorescence (AID 1126).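 Further: printed compound slides probed with Chrdl2 protein at 4 µg/mL for 1 h at 4 C; score merges 667 nm emission intensity with signal to noise over three replicate slides.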 As to conditions: small-molecule microarray binding, fluorescence 635 nm; higher = more signal.
In assay [18] the target is Concanavalin-A (Canavalia ensiformis) (UniProt P02866). The assay can be described thus: ConA small-molecule binders, primary screen, artefact control for SMM control protein annotation, biochemical, small-molecule microarray, Alexa647 label, 635 nm (AID 1127).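 Further: z combines 667 nm emission intensity with signal-to-noise across three replicate slides.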 Particulars: ConA-A647 binding fluorescence, higher = more signal.
Chain of Concanavalin-A (Canavalia ensiformis) (P02866 whole entry, looked up): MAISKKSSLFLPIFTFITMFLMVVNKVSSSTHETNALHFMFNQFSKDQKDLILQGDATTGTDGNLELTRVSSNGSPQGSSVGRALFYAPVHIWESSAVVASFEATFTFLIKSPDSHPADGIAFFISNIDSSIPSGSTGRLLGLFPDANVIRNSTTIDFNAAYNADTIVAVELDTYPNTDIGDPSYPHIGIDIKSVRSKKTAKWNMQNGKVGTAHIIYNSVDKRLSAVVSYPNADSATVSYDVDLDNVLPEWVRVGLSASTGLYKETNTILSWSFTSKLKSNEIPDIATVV

Molecules are shown by their SMILES. Active and inactive are the calls of the source.

Chain of Alpha-bungarotoxin (Bungarus multicinctus) (P60615 whole entry, looked up): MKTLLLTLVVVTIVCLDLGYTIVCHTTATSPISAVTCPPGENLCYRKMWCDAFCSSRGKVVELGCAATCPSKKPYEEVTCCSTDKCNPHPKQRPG
Chain of Torsin-1A-interacting protein 1 (Homo sapiens) (Q5JTV8 whole entry, looked up): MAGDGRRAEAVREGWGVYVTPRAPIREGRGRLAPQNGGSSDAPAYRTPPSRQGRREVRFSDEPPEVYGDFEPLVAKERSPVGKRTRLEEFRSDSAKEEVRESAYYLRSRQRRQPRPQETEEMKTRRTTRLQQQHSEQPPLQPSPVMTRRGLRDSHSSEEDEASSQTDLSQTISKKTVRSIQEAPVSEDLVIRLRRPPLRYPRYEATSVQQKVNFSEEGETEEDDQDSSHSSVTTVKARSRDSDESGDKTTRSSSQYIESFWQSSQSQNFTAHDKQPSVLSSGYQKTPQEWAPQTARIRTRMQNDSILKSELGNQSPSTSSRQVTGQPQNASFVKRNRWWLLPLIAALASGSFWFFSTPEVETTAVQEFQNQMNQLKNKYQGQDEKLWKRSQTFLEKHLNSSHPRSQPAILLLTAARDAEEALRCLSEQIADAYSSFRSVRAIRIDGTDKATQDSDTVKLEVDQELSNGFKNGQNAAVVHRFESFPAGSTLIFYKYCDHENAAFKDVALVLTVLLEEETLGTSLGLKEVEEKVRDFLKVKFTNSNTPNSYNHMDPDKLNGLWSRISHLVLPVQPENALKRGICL
Chain of Left-right determination factor 2 (Homo sapiens) (O00292 whole entry, looked up): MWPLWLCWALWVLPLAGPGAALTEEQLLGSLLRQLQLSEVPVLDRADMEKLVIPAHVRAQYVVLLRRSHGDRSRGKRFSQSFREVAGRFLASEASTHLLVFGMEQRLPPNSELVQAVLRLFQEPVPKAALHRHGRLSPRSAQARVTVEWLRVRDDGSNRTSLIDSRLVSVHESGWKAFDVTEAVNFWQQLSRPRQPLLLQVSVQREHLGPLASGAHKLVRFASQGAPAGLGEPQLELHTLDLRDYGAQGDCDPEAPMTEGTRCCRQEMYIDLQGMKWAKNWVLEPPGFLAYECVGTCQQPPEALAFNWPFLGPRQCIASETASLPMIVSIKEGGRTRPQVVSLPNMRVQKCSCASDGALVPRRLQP
Chain of Albumin (Bos taurus) (P02769 whole entry, looked up): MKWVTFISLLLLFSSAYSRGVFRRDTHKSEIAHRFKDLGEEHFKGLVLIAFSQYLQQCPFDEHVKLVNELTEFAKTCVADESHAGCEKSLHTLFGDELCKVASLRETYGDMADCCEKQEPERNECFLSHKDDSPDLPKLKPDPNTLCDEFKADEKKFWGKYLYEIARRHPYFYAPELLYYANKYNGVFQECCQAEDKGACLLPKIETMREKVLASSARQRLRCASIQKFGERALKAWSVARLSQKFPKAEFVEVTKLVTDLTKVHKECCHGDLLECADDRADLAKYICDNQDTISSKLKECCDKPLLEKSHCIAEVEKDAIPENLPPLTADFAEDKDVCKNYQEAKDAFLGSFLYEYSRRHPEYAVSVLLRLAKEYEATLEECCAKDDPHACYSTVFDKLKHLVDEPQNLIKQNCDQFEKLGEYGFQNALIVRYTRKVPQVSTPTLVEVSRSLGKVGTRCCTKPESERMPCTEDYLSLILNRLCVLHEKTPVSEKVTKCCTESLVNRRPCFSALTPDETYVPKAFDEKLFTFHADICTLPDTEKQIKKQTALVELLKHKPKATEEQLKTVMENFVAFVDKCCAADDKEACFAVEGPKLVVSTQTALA

Turning to `CS(=O)(=O)CCOC(=O)C1=CC(CCCO)=CC(c2ccc(CN3CCCC3)cc2)N(Cc2cccc(OC(F)(F)F)c2)C=C1C(=O)OCCS(C)(=O)=O` (stereo not given), the composite z-score in assay [1] was determined as 1.22; in assay [3], 0.558; in assay [4] it was 0.784; in [5] it was 0.217; in assay [6], 0.133; in assay [7] it was 0.0434. Besides, the composite z-score in [8] was -0.149; in assay [9], 1.17; in assay [10], 0.822; with Albumin (Bos taurus) it was 0.0883; in assay [12], 0.111; in assay [13] it was -0.0254. In addition, the composite z-score in assay [14] is 0.454; in [15], 1.16; in assay [16] it was 0.0212; in the assay on Sam68 (KHDRBS1), 1.26; in assay [17] it was 0.379; in [18] it was 0.644. The z-score in assay [2] was -2.99. In addition, in assay [11], the composite Z-score is 0.25 (inactive).
On to `COCCOC(=O)N1C(=O)[C@@]2(c3cc(C#CC4=CCCCC4)ccc31)[C@H](c1ccc(OCCO)cc1)N1[C@H](c3ccccc3)[C@H](c3ccccc3)OC(=O)[C@H]1[C@@H]2C(=O)N1CCc2cc(OC)c(OC)cc2C1`, for which the composite z-score is 1.24 in [1]; 1 in [3]; 0.933 in [4]; 0.43 in [5]; 0.139 in assay [6]; 0.0611 in [7]. In addition, the composite z-score in assay [8] was 0.121; in [9], 1.71; in assay [10] it was 0.595; with Albumin (Bos taurus) it was 0.134; in [12], 0.206; in assay [13], -0.0677. For the same molecule, the composite z-score in assay [14] was determined as 0.342; in assay [15], 1.01; in assay [16], 0.868; in the assay with Sam68 (KHDRBS1), 1.31; in assay [17] it was 0.839; in assay [18], 0.922. The molecule further registered a z-score in assay [2] of -0.829. The composite Z-score in [11] was 0.111 (inactive).
For the molecule `O=C(CS)NCCCCCNC(=O)[C@H]1C[C@H]2C(=O)NCC(=O)N2[C@H]1c1ccc(O)cc1`, the composite z-score was -1.12 in [1]; -0.55 in assay [3]; -0.0906 in assay [4]; -0.0879 in assay [5]; -0.256 in assay [6]; -0.214 in assay [7]. The composite z-score is -0.175 in assay [8]; -0.736 in assay [9]; -0.129 in assay [10]; -0.366 with Albumin (Bos taurus); -0.372 in assay [12]; -0.185 in assay [13]. In addition, the composite z-score was 0.281 in [14]; -0.29 in [15]; -0.474 in assay [16]; -1.3 in the assay on Sam68 (KHDRBS1); -0.559 in assay [17]; -0.0836 in assay [18]. This molecule came in with a z-score in [2] of 0.464. For the same molecule, the composite Z-score in assay [11] is 0.161 (inactive).
As for `CC(CO)N1C(=O)[C@@H]2C3C(=O)OCCC/C=C\[C@H]3OC23C=CCN(CCN2CCOCC2)C(=O)[C@@H]13` (stereo not given in full), the composite z-score was -0.201 in assay [1]; -0.0109 in assay [3]; -0.514 in [4]; -1.01 in [5]; -0.152 in [6]; 0.0048 in [7]. Further, the composite z-score in assay [8] is -0.272; in assay [9] it was -0.116; in assay [10], 0.0654; with Albumin (Bos taurus), -0.424; in assay [12], -0.21; in assay [13] it was -0.147. The composite z-score was 0.366 in assay [14]; -0.463 in [15]; -0.277 in assay [16]; 0.191 with Sam68 (KHDRBS1); -0.0493 in [17]; 0.272 in assay [18]. In assay [2], this molecule returned a z-score of -0.77. Further, the composite Z-score in [11] was 0.286 (inactive).
Take `COC(=O)[C@@]1(Cc2ccc(OC)cc2)[C@H]2c3cc(C(=O)N4CCCC4)n(CCSCCO)c3C[C@H]2CN1C(=O)c1ccccc1`: the composite z-score is 1.37 in [1]; -0.641 in [3]; 1.66 in assay [4]; 0.644 in assay [5]; 0.151 in assay [6]; 0.0039 in assay [7]. Moreover, the composite z-score in [8] was determined as 2.04; in [9], 1.01; in [10], 1.22; in the assay with Albumin (Bos taurus), 0.905; in assay [12] it was 0.211; in assay [13], 0.0312. In addition, the composite z-score in [14] is 0.678; in [15], 3.24; in assay [16], 0.247; in the assay with Sam68 (KHDRBS1) it was 0.657; in assay [17], -0.633; in assay [18], 0.941. This molecule also showed a z-score in assay [2] of -1.48. In assay [11], the composite Z-score is 0.228 (inactive).

The record behind these values is PubChem BioAssay.
